HTT aggregate: qHTS Multiplex Assay to Identify Dual Action Probes in a Cell Model of Huntington: Aggregate Formation (GFP). PC12 HttQ103-GFP aggregates, Acumen cytometry, 40 h. AID 1688, 2009. 220,000 compounds, 1.1% hits. Potency, µM (top dose mostly 46.1 µM), for inactives: top-dose activity change, negative = inhibition, actives largely listed as inhibitors; note: % is set by controls: 0 for no effect and ±100 for the full control effect; nearly all actives have a fitted effect of over 60% in size
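Read-out: GFP aggregate count by laser scanning cytometer (488 nm excitation, 500-530 nm emission, 1–25 µm objects >6 SD above background). Cells: PC12, inducible HTTex1-Q103-GFP, 100 nM tebufenozide; compounds titrated.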
Lamin A splicing: qHTS Assay for Modulators of Lamin A Splicing | HeLa LMNA splicing GFP/RFP minigene ratio, 48 h | Potency, µM (highest dose often 46.1 µM), for inactives: top-dose ratio change, negative = inhibition, most hits filed as inhibitors | 200,000 compounds, 0.01% hits | AID 1487, 2009; active = well fitted inhibition curve with a large enough effect in the signal ratio, with a control signal flat, not every such curve was filed as active; inconclusive = small, poorly fitted or top-dose-only effect, or effect the other way, or a change in a side signal; the % refers to the signal ratio; note: % is set by controls: 0 for no effect and ±100 for the full control effect
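Read-out is the ratio of GFP to DsRed2 object intensity, acquired by 488 nm laser-scanning cytometry on HeLa lamin A-EGFP minigene reporter cells. Compound incubation 48 hrs at 37 °C in Opti-MEM with 2% FBS; DMSO 0.5% final.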
Epigenetic reg: Quantitative High-Throughput Screen for Regulators of Epigenetic Control. murine LDR cells, GFP reporter derepression, 30 h. Potency, µM (highest dose often 53.9 µM), for inactives: top-dose GFP activation, hits mostly activators. 280,000 compounds, 0.2% hits; note: % of control where 0% means no effect; nearly all actives have a fitted effect of over 60% in size
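Derepression of a silenced CMV-GFP reporter in murine LDR cells is scored by enumerating GFP-positive cells with a laser-scanning microplate cytometer after 30 hours of treatment at 37 C.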
HTT cytoprotect: qHTS Multiplex Assay to Identify Dual Action Probes in a Cell Model of Huntington: Cytoprotection (ATP). 230,000 compounds, 0.14% hits. Potency, µM (series often up to 56.4 µM), without a hit: cytoprotection (ATP increase), actives largely listed as activators. PC12 HTT-Q103 induced, cytoprotection, ATP luminescence, 40 h; note: % of control where 0% means no effect; nearly all actives have a fitted effect of over 45% in size
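ATP quantification (ATPlite) reports survival of PC12 cells in which tebufenozide, 100 nM final, switches on Htt exon 1 with 103 glutamines linked to GFP; compounds are titrated.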
NPSR antag: qHTS Assay for Antagonists of the Neuropeptide S Receptor: cAMP Signal Transduction. Potency, µM (doses to about 38.3 µM), without a hit: top-dose activity change, negative = inhibition, usual class: inhibitors. Q6W5P4. AID 1461, 2008. CHO-NPSR cells, cAMP TR-FRET, antagonist mode. 220,000 compounds, 1% hits; note: % is set by controls: 0 for no effect and ±100 for the full control effect; nearly all actives have a fitted effect of over 50% in size
Target sequence (Q6W5P4 whole entry, looked up): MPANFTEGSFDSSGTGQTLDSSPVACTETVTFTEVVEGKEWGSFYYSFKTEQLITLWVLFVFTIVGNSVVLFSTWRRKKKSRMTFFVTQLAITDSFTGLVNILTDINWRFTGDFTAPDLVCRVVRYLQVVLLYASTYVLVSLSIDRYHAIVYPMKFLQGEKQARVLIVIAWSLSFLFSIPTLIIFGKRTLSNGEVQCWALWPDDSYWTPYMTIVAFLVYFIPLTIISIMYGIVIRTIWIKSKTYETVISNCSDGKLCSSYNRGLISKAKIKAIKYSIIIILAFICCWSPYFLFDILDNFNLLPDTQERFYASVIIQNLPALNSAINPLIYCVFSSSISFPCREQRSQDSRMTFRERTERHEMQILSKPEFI
The depositor's hits bear a star; ? = inconclusive; / = not tested or not shown; [ ] = dose if it differs, or a comment. This is a sample that favours compounds with a hit; in the whole collection about 1.5% have one here. Unless noted, calls come from the whole dose curve; as a rule, active = well fitted curve in the direction sought with a large enough effect; inconclusive = small, poorly fitted or top-dose-only effect, or another doubt; inactive = no such curve, though single readings can be large; an effect the other way counts as inactive or inconclusive. Potency is the fitted concentration of half-maximal effect.

SMILES	HTT aggregate	Lamin A splicing	Epigenetic reg	HTT cytoprotect	NPSR antag
C[C@@H]1O[C@@H](O[C@H]2C[C@@H](O)[C@]3(CO)[C@@H]4[C@@H](O)C[C@]5(C)[C@H]([C@@H]6COC(=O)C6)CC[C@@]5(O)[C@H]4CC[C@@]3(O)C2)[C@H](O)[C@H](O)[C@@H]1O	/	/	/	6.9%[1.9 µM]	/
CC[C@@H]1CN2CC[C@@H]1C[C@H]2[C@@H](O)c1ccnc2ccc(OC)cc12	/	/	/	27.0%	/
CN1C(=O)NC(=O)/C(=C\C=C\c2ccccc2[N+](=O)[O-])C1=O	?	?	?	-8.2%	10µM*
CC1(C)C(O)CC(O)[C@]2(C)C1CC(O)[C@]1(C)C2CC[C@@]2(C)C(c3ccoc3)OC(=O)C3O[C@]312 (stereo partly drawn)	/	/	3.7%	3.5%	/
O=c1cccc2n1C[C@@H]1C[C@H]2CN2CCCC[C@H]12	/	/	/	-64.5%	/
Nc1ccc2ccccc2c1	/	/	/	-52.0%	/
c1ccc2cc(C3N4CCCN34)ccc2c1 (stereo not drawn)	8.7%	/	6.6%	3.98µM*	13.2%
[Hg+][c]1ccccc1	3.16µM*	/	/	-98.9%	/
C[n+]1c2cc(N)ccc2cc2ccc(N)cc21	10µM*	?	0.794µM*	-75.7%	/
O=C1C=C2C=C[C@H]3C[C@]2(O1)[C@@H]1CCCCN13	/	?	-1.0%	/	16.1%
CCN(CC)C(=O)N[C@@H]1C=C2c3cccc4[nH]cc(c34)C[C@@H]2N(C)C1	/	/	/	26.2%[1.9 µM]	/
CC1(C)C(=O)C=C[C@@]2(C)C1CC(O)[C@]1(C)C2CC[C@@]2(C)C(c3ccoc3)OC(=O)C3O[C@]312 (stereo partly drawn)	/	/	-1.3%	0.794µM*	/
CC1(C)C[C@H]2C=C(C=O)[C@]3(C=O)C[C@]3(C)[C@H]2C1	8.91µM*	?	0.1%	/	12.6µM*
O=C1C(=O)c2ccccc2-c2ccccc21	?	?	-1.6%	-96.4%	3.16µM*
CCN1C[C@@]2(COC(=O)c3ccccc3N3C(=O)C[C@H](C)C3=O)CC[C@H](OC)[C@@]34[C@@H]5CC6[C@@H](OC)C[C@@](O)([C@H]5[C@H]6OC)C(O)([C@@H]13)[C@@H](OC)[C@H]24	/	/	/	6.9%	/
O=C1NC(=O)N(Cc2ccccc2)C(=O)/C1=C/c1cnc(-c2ccccc2)nc1	10.0%	/	4.0%	-11.7%	10µM*
O=C1C=C2C=C[C@H]3C[C@@]2(O1)[C@H]1CCCCN31	/	?	-1.4%[16.9 µM]	6.31µM*	/
CN(C)c1ncc(/C=C2/C(=O)NC(=S)N(C3CCCCC3)C2=O)cn1	-2.4%	-9.0%[46 µM]	-2.4%	8.7%	10µM*
CC(C)c1ccc(C2N3CCCN23)cc1 (stereo not drawn)	-0.2%	1.0%	7.0%	/	12.9%
O=C1C=C2C=CC3C[C@@]2(O1)C1CCCCN31 (stereo partly drawn)	/	/	2.7%	1.58µM*	/
CN(C)[C@@H]1C(=O)C(C(N)=O)=C(O)[C@]2(O)C(=O)C3=C(O)c4c(O)cccc4[C@@](C)(O)[C@@H]3C[C@@H]12	/	/	/	-14.9%	/
C[C@@]12CC[C@H]3[C@@H](CC=C4C[C@H](OS(=O)(=O)O)CC[C@]43C)[C@H]1CCC2=O	/	/	/	12.3%[1.9 µM]	/
CCCCCCCSc1cc(OC)c(CCN(C)C)cc1OC	10µM*	?	1.4%	-116.7%	?
O=C(COc1ccc2ccccc2c1)N1CCN(Cc2c[nH]c3ccccc23)CC1	10µM*	?	-0.9%	-59.2%[10 µM]	-3.9%[46.1 µM]
Cn1cc[n+](C)c1P(=S)(c1ccccc1)c1ccccc1	4.0%	-14.4%[46 µM]	3.0%	-5.8%	5.01µM*
SMILES	HTT aggregate	Lamin A splicing	Epigenetic reg	HTT cytoprotect	NPSR antag
O=C(c1ccccc1)c1cn(CC(=O)N2CCCc3ccccc32)c2ccccc12	-1.1%	-9.2%	0.0%	6.5%[10 µM]	10µM*
CCCN1CCc2cccc3c2[C@@H]1Cc1ccc(O)c(O)c1-3	/	/	/	5.7%[1.9 µM]	/
O=C1NC(=O)N(CCc2ccc(F)cc2)C(=O)/C1=C\C=C\c1ccccc1	21.1%	/	10.2%	-24.7%	-58.8%
COC(=O)C1CN(C#N)N(c2ccc(Cl)cc2)C12c1ccccc1-c1ccccc12 (stereo not drawn)	?	?	13.7%	-96.8%[10 µM]	7.94µM*
CNc1ccc2oc(C[C@H]3O[C@@]4(CC[C@H]3C)O[C@H]([C@H](C)C(=O)c3ccc[nH]3)[C@H](C)C[C@H]4C)nc2c1C(=O)O	?	?	3.5%	-65.6%[10 µM]	7.94µM*
O=C(O)/C=C\c1ccc[c]([Sb](=[O])([OH])[OH])c1	/	/	/	2.1%[10 µM]	/
C=C(CC1CC(O)[C@]2(C)OC3CC4OC5C[C@]6(C)O[C@]7(C)CCC8OC9C[C@]%10(C)OC%11C(C)=CC(=O)OC%11CC%10OC9C[C@@H](C)C8OC7CC6O[C@]5(C)C/C=C\C4OC3CC2O1)C(=O)O (stereo partly drawn)	1.5%[9.22 µM]	/	-1.4%	-19.7%[10 µM]	53.0%
C=C(C=O)C[C@@H]1C[C@H](O)C2OC3C[C@]4(C)OC5/C=C\CC6OC7C(CC=CCC6OC5CCCC4OC3CC2O1)OC1CC2OC3CC(=O)OC3C[C@@H](C)C[C@@]2(C)OC1C[C@@H]7C (stereo partly drawn)	?	/	0.0%	-62.3%[10 µM]	0.794µM*
O=C1C(=O)c2cccc3cccc1c23	-8.1%	-5.7%	?	/	25.2%
CC(C)c1ccc(N2C(=O)NC(=O)/C(=C/c3cnc(-c4ccccc4)nc3)C2=O)cc1	6.0%	-7.4%	?	4.9%[10 µM]	-23.5%[46.1 µM]
C[n+]1c(-c2ccccc2)cc(CCCCc2cc(-c3ccccc3)[n+](C)c(-c3ccccc3)c2)cc1-c1ccccc1	22.4µM*	-12.7%[46 µM]	1.1%	17.4%[10 µM]	?
CCCCn1c(O)c(C(CC)=NCc2ccc3c(c2)OCO3)c(=O)[nH]c1=O	25.1µM*	-17.6%	-1.0%	-17.9%	-18.0%[46.1 µM]
COc1ccc(-c2cc(-c3ccccc3)[n+](C)c(-c3ccccc3)c2)cc1	7.08µM*	?	0.1%	-54.0%[10 µM]	-9.9%
O=[N+]([O-])/C=C/c1c(OCc2ccccc2)ccc2ccccc12	?	?	?	-116.5%	6.31µM*
CC[C@H]1C(=O)OC[C@@H]1Cc1cncn1C	/	/	/	10.4%	/
CN1/C(=C\C=C\C2=[N+](C)c3ccc4ccccc4c3C2(C)C)C(C)(C)c2ccccc21	2.82µM*	?	0.2%	-114.2%	7.94µM*
Clc1ccc(C(c2ccc(Cl)cc2)n2cc[n+](CC(OCc3ccc(Cl)cc3Cl)c3ccc(Cl)cc3Cl)c2)cc1 (stereo not drawn)	/	?	0.0%	/	12.6µM*
CN1CCN(c2ccc([N+](=O)[O-])c3no[n+]([O-])c23)CC1	?	/	7.6%	-77.7%[10 µM]	10µM*

From PubChem
